The nature of this assay: M. tuberculosis growth inhibition, HTS (AID 1259417).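 Note: bacteria grown with compound for 5 days at 37 °C.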 To be noted: stronger effect = higher value, concentration not given here.
Setting [1] is: M. tuberculosis DsRed fluorescence growth inhibition.
Setting [2] is: M. tuberculosis growth inhibition.

In PubChem BioAssay AID1259417 (TB Discovery Research, Infectious Disease Research Institute, 2018) one finds inhibition data, which are given here for 46 compounds.

SMILES strings stand for the structures. About 760 (69%) of roughly 1,100 compounds were called active. The rule behind the calls is not given here. The set was probably picked from earlier hits. The list shows a part of the results.

As a reminder, the inhibition is the change of the read-out against control, counted positive when it falls. Consider `CCCCNC(=O)COC(=O)c1cc(Br)ccc1Cl`, for which the inhibition under setting [1] is 11.3% (active) and the inhibition under setting [2] came out at 63.4%.

Consider `N#Cc1cc2c(ccc3ccccc32)oc1=O`, for which the inhibition reads like this: under setting [1], 17.3% (active); under setting [2], 55.9%.

As to `COC(=O)COc1ccc(NC(=O)c2ccc(-c3ccccc3)cc2)cc1`, the inhibition reads like this: under setting [1], 99.4% (active); under setting [2], 100%.

With `Cc1cc(=O)oc2cc(OCC(=O)OC3CCCCC3)ccc12`, the inhibition under setting [1] is 36.4% (active) and the inhibition under setting [2] was determined as 72.1%.

Take `Cc1cc2c(cc1C)N(Cc1ccc(C(C)(C)C)cc1)C1=NCCCN12`: the inhibition was 95% (active) under setting [1] and 99.7% under setting [2].

In the case of `O=c1c2cccc3c2c(nn1CCN1CCCCC1)-c1ccccc1-3`, the inhibition under setting [1] is -22.6% (active) and the inhibition under setting [2] was found to be 56.2%.

With `CC(C)(C)c1ccc(C(=O)Nc2nccs2)cc1Br`, the inhibition under setting [1] was 17.6% (inactive) and the inhibition under setting [2] was determined as -5.32%.

`CCc1nc2ccccc2n1CCCOc1ccccc1`: the inhibition reads like this: under setting [1], 100% (active); under setting [2], 101%.

On to `O=C(Nc1nnc(-c2ccccc2Cl)o1)c1ccco1`, for which the inhibition by setting is: under setting [1], -3.23% (inactive); under setting [2], -7.63%.

Take `N#CCCN(Cc1ccccc1)C(=S)NC(=O)c1ccccc1`: the inhibition is -2.05% (inactive) under setting [1] and 0.14% under setting [2].

As to `CC(=O)N1CCN(c2ccc(NC(=S)NC(=O)c3cc4ccccc4o3)cc2)CC1`, the inhibition is, setting by setting: under setting [1], 3.83% (inactive); under setting [2], -6.94%.

For the compound `Cc1ccc(Nc2ccccc2N)cc1`, the inhibition was 99.5% (active) under setting [1] and 99.1% under setting [2].

Consider `CCOC(=O)COc1ccc(S(=O)(=O)N2CCC(C)CC2)cc1`, for which the inhibition is 72.7% (active) under setting [1] and 91.2% under setting [2].

On to `CCCC(=O)Nc1nnc(-c2cc(C)ccc2C)o1`, for which the inhibition by setting is: under setting [1], 10.9% (active); under setting [2], 48.8%.

For `O=C(Oc1ccc(Cl)cc1)c1ccc(S(=O)(=O)c2ccc(Cl)cc2)cc1`, the inhibition under setting [1] is 55.3% (active) and the inhibition under setting [2] came out at 74.8%.

With `Cc1ccccc1Nc1nc(-c2ccccn2)cs1`, the inhibition is, setting by setting: under setting [1], 87.2% (active); under setting [2], 92.7%.

Turning to `c1ccc(CNc2nc(N3CCN(Cc4ccccc4)CC3)nc3ccccc23)cc1`, the inhibition reads like this: under setting [1], -2.6% (inactive); under setting [2], -0.535%.

Consider `CCCC(=O)N1CCN(c2ccc(NC(=O)c3ccc(-c4ccc(Cl)cc4)o3)cc2Cl)CC1`, for which the inhibition by setting is: under setting [1], 0.329% (inactive); under setting [2], -21.3%.

Take `S=C(NCc1ccc(Cl)cc1)N1CCN(CC=Cc2ccccc2)CC1`: the inhibition is 5.55% (inactive) under setting [1] and -11% under setting [2].

In the case of `CCOC(=O)c1sc(NC(=O)c2c(F)c(F)c(F)c(F)c2F)c(C(=O)OCC)c1C`, the inhibition under setting [1] was 93.8% (active) and the inhibition under setting [2] was determined as 88.9%.

`Cc1ccc(C(=O)Nc2sc3c(c2C(N)=O)CCC(C(C)(C)C)C3)c(C)c1` (configuration not stated): the inhibition by setting is: under setting [1], -2.03% (inactive); under setting [2], -11.7%.

As to `O=C(Nc1nnc(C2=COCCO2)o1)c1cccc(Cl)c1`, the inhibition is, setting by setting: under setting [1], 12.5% (inactive); under setting [2], 27.2%.

As for `Cc1c(Cl)ccc2sc(N(CCCn3ccnc3)C(=O)C=Cc3cccs3)nc12`, the inhibition is 99.5% (active) under setting [1] and 99.5% under setting [2].

For `CC1CCN(C(=O)COC(=O)c2cc3ccccc3cc2O)CC1`, the inhibition is 75.2% (active) under setting [1] and 96% under setting [2].

For `COC(=O)c1ccc(NC(=O)CSc2nc(-c3cccc(C)c3)ns2)cc1`, the inhibition reads like this: under setting [1], 15.3% (active); under setting [2], 38.3%.

Regarding `CC(C)(C)C(=O)Nc1nnc(-c2cc(Cl)ccc2Cl)o1`, the inhibition under setting [1] was 80.9% (active) and the inhibition under setting [2] amounted to 86.9%.

With `CCOC(=O)COc1ccc2ccccc2c1C=C(C)[N+](=O)[O-]`, the inhibition was 24% (inactive) under setting [1] and 10.8% under setting [2].

In the case of `Cc1cc(Nc2ccc(Cl)cc2)nc(NCc2ccccc2)n1`, the inhibition under setting [1] was 87.7% (active) and the inhibition under setting [2] is 79.9%.

On to `CC(NC(=O)Nc1cccc(C(F)(F)F)c1)C1CC2CCC1C2` (configuration not stated), for which the inhibition runs as follows: under setting [1], 98.8% (active); under setting [2], 99.4%.

Regarding `NC(=O)c1c(NC(=O)c2cc(Cl)ccc2Cl)sc2c1CCCCCC2`, the inhibition reads like this: under setting [1], -5.89% (inactive); under setting [2], -25.5%.

On to `O=C(CNCCN1CCOCC1)Nc1sc2c(c1C(=O)Nc1ccccc1)CCC2`, for which the inhibition by setting is: under setting [1], 100% (active); under setting [2], 100%.

Take `O=C(Nc1nnc(-c2cc(Cl)ccc2Cl)o1)c1ccccc1F`: the inhibition is 59.5% (active) under setting [1] and 79.5% under setting [2].

For `CCC(C)c1ccc(OCCCCn2ccnc2)cc1` (configuration not stated), the inhibition is, setting by setting: under setting [1], 100% (active); under setting [2], 100%.

As for `CCOC(=O)COc1ccc(OCc2ccccc2)cc1`, the inhibition reads like this: under setting [1], 1.21% (inactive); under setting [2], -7.23%.

Regarding `CCc1nnc(NC(=O)c2cc3ccccc3oc2=O)s1`, the inhibition by setting is: under setting [1], 1% (active); under setting [2], 47%.

In the case of `O=[n+]1c2ccccc2n([O-])c2ccccc21`, the inhibition by setting is: under setting [1], 98.3% (active); under setting [2], 98.8%.

Regarding `Cc1cc(Sc2ncnc(N)c2[N+](=O)[O-])ncn1`, the inhibition runs as follows: under setting [1], 99.4% (active); under setting [2], 100%.

As to `CC(C)(C)c1ccc(C(=O)Nc2sc3c(c2C(=O)NCC2CCCO2)CCCC3)cc1` (configuration not stated), the inhibition was 12.8% (inactive) under setting [1] and -13.4% under setting [2].

With `CNc1nc(N2CCc3ccccc32)ncc1F`, the inhibition runs as follows: under setting [1], 100% (active); under setting [2], 99.7%.

Consider `CC(=O)Oc1c(C(=O)c2ccccc2)sc2ccccc12`, for which the inhibition by setting is: under setting [1], 79.9% (active); under setting [2], 52.4%.

With `O=C(OCC(=O)c1c[nH]c2ccccc12)c1ccc([N+](=O)[O-])s1`, the inhibition by setting is: under setting [1], 61.6% (active); under setting [2], 52.7%.

For `CCOc1ccc2c3c(c(=O)oc2c1OCC)CCCC3`, the inhibition is 31.8% (active) under setting [1] and 41.4% under setting [2].

On to `Brc1ccc(-c2nn(-c3ccccc3)cc2CNCc2ccccc2)cc1`, for which the inhibition was 23.1% (active) under setting [1] and 39.4% under setting [2].

For `Cc1ccc2nc(N(CCCn3ccnc3)C(=O)c3ccco3)sc2c1`, the inhibition was 96.9% (active) under setting [1] and 98.4% under setting [2].

`O=C(c1ccc(Cl)cc1)c1ccc(CSc2nnc(-c3ccccc3)o2)o1`: the inhibition was 97.4% (active) under setting [1] and 96.9% under setting [2].

In the case of `O=C(CC12CC3CC(CC(C3)C1)C2)Nc1ccc(I)cc1F`, the inhibition by setting is: under setting [1], 57.6% (active); under setting [2], 24.5%.
